# Reference: publication PMC4336329 (PLoS ONE, 2015)
# The campaign covered roughly 310,000 compounds. About 14,000 (4.5%) showed an effect of 50% or more. Effects have a minus sign here. The sample holds strong results, similar compounds and a random draw of the others, so the mix is not that of the screen.
# Biological target: human ether-à-go-go-related gene (hERG) potassium channel (human, UniProt Q12809)
# Assay: primary screen, population patch clamp on CHO cells stably expressing hERG; higher = less effect of the substance
# 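Further: peak tail current of the secondary pulse compared with the same well before compound.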
# Sequence of human ether-à-go-go-related gene (hERG) potassium channel (Q12809 whole entry, looked up): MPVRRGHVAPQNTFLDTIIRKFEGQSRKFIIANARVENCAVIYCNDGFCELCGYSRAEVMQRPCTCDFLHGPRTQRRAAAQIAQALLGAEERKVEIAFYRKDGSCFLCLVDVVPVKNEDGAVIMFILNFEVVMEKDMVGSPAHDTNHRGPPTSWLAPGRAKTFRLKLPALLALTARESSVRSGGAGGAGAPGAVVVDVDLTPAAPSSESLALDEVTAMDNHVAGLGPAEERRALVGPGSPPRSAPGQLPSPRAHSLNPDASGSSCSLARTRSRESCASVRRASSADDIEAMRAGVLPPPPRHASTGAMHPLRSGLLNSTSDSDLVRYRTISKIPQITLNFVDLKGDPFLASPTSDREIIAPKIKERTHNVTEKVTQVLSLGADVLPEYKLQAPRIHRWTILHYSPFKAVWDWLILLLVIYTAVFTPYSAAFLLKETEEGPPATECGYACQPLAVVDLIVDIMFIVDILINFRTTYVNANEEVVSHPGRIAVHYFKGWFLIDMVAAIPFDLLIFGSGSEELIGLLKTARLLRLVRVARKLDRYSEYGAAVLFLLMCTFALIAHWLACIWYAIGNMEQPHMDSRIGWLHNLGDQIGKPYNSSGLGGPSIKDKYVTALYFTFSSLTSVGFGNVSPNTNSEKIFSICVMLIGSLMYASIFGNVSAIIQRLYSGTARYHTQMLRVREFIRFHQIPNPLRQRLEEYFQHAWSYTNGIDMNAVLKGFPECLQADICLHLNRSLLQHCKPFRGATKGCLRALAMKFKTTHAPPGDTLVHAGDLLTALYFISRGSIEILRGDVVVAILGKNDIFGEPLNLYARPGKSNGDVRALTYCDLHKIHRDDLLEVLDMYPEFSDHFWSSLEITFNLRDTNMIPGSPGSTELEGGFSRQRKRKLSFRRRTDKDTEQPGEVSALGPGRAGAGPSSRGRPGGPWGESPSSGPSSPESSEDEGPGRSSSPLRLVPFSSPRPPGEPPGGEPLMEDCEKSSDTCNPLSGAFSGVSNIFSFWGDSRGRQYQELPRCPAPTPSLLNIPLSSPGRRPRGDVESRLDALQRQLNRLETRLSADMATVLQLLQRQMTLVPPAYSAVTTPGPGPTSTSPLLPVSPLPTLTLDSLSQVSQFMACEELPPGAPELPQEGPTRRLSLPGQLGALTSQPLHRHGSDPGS
row,SMILES,"hERG current change (%, negative = inhibition) at 10uM"
1,Cc1cc(NC(=O)CN2CCN(S(=O)(=O)c3ccc(Cl)cc3)CC2)no1,-15.4%
2,COc1ccc(CCNCc2ccc(Br)cc2)cc1OC.O=C(O)C(=O)O,-62.9%
3,Cn1c(=O)n(Cc2ccc(Cl)cc2)c(=O)c2c1nc1n2CCN1Cc1ccco1,-21.5%
4,CN(CCCNC(=O)CSc1cc(=O)n(C)c2cc(Cl)ccc12)Cc1ccccc1,-63.5%
5,CCCCCC(=O)N/N=C/c1ccc(N(C)C)cc1,-19.2%
6,COc1ccc(OCC(=O)NNC(=O)C2CCN(c3ncnc4sc(C)c(C)c34)CC2)cc1,-52.5%
7,CC(C(=O)OCC(=O)Nc1cccc(S(=O)(=O)N(C)C)c1)N1C(=O)c2ccccc2C1=O (stereo not shown),-82.8%
8,Cc1ccc(S(=O)(=O)NCCSCc2ccco2)cc1,-4.42%
9,Oc1ccc[nH+]c1SCc1ccccc1.[Br-],12.7%
10,COCCn1nnnc1C(c1cccc(C#N)c1)N1CCCCCC1.Cl (stereo not shown),-56.6%
11,CC1(C)CC(=O)C=C(c2ccc(I)cc2)C1,-2.72%
12,COc1cc(NC(=O)c2nccn2C)cc(C(=O)Nc2cccc(C(F)(F)F)c2)c1,5.31%
13,CCCCCNC(=O)C1c2ccccc2Oc2ccccc21,2.44%
14,Cc1ccc(-c2nc(CSCC(=O)NC3CCN(Cc4ccccc4)CC3)c(C)o2)cc1,-44%
15,Cc1ccc(C(=O)N/C(=C\c2cccs2)C(=O)N2CCCCCC2)cc1,-50.7%
16,O=C(Nc1ccc2ncccc2c1)c1cc(Cl)ccc1Cl,12.6%
17,CSc1nnnn1CCn1nnnc1SC,10.1%
18,Cc1noc(C)c1C(=O)Nc1cccc(S(=O)(=O)N2CCCCC2)c1,-10.6%
19,COc1ccc(C(=O)NCc2nnc(SCC(=O)c3ccccc3)n2C)cc1OC,-18.2%
20,CCN1C(=NCCc2ccccn2)N[C@@H](c2cccc(F)c2)C(C(=O)OC)=C1C,-56.7%
21,O=[N+]([O-])c1cc(C(F)(F)F)ccc1NCCOc1ccccc1,-3.64%
22,Cc1c(CN2CCc3c([nH]c4ccccc34)C2C2CCCCC2)cnn1C (stereo not shown),-38.7%

row,SMILES,"hERG current change (%, negative = inhibition) at 10uM"
1,CC(=O)Nc1ccc2c(c1)C(=O)N(c1cccc3ccccc13)C2=O,-9.32%
2,CC(=O)c1ccc(OCCCN2CCCCC2)cc1.O=C(O)C(=O)O,-22.2%
3,CC(C)c1ccc(N(C(=O)c2ccco2)C(C(=O)NC2CCCC2)c2cccnc2)cc1 (stereo not shown),-25.3%
4,COc1cccc(CNc2nc3ccccc3n2CCN2CCCCC2)c1,-59.3%
5,Cc1ccccc1NC(=O)CSc1nc(-c2ccccc2)cc(=O)[nH]1,24.9%
6,Cc1cccc(CSc2nc3nc(C)cc(C)n3n2)c1,-27.9%
7,COC(=O)c1cccc(Nc2ncnc3ccc(C)cc23)c1,-20.9%
8,C/C=C(\C)CN1CCCC(N(C)CCc2ccc(OC)c(OC)c2)C1 (stereo not shown),-27.5%
9,CC(=O)Nc1ccc2c(c1)nc(CCN1CCN(C)CC1)n2C,-2.56%
10,CCN1CCN(c2ccc(S(=O)(=O)N3CCCCC3)cc2NC(=O)Cc2ccc(Cl)c(Cl)c2)CC1,-48.5%
11,O=C(O)CCC(=O)NNC(=O)c1cccc(Br)c1,-0.791%
12,O=C(CCNS(=O)(=O)c1ccc(Cl)cc1)OCC(=O)N1CCN(C(=O)c2ccco2)CC1,-47.4%
13,CN(C)CCCN(C(=O)c1ccc(C(=O)c2ccccc2)cc1)c1nc2ccc(F)cc2s1,-74.9%
14,Cc1ccc(-c2ccc(C(=O)O)[nH]2)cc1,-19.1%
15,Cc1c(C)n(CCCN(C)C)c2ncnc(Nc3ccc(F)cc3)c12,-50.8%
16,COCCCNC(=O)c1ccccc1Sc1ccc(NC(C)=O)nc1,25.8%
17,Cc1c(/C(O)=C2/C(=O)C(=O)N(CCN3CCOCC3)C2c2cccs2)cnn1-c1ccccc1 (stereo not shown),13.6%
18,Cc1ccc(OCc2ccccc2Br)c([N+](=O)[O-])n1,16.7%
19,O=C(NCCN1C(=O)S/C(=C\c2ccccc2)C1=O)C1CCN(S(=O)(=O)c2cccs2)CC1,-23.8%
20,Cc1cccn2c(=O)c(C=O)c(N3CCN(c4ccc(F)cc4)CC3)nc12,-22.1%
21,O=C(Nc1ccc(-c2nc3ccc(NC(=O)c4cccs4)cc3[nH]2)cc1)c1cccs1,18.1%
22,CN(C)C=O.O=C(OCC(=O)N1CCCc2ccccc21)C1CCN(S(=O)(=O)c2cccs2)CC1,-71.1%

row,SMILES,"hERG current change (%, negative = inhibition) at 10uM"
1,Cc1cccc(OCC(=O)Nc2ccc3c(c2)nc(CCN2CCN(c4ccccn4)CC2)n3C)c1,-79.5%
2,O=C(CNC(=O)c1ccccc1)NCC(=O)OCc1ccc(Cl)cc1,-29.3%
3,Cc1ccc(NS(=O)(=O)c2cc([N+](=O)[O-])ccc2NNC(=S)Nc2cccc(Cl)c2)c(C)c1,26%
4,CCN(CC)CCN(C(=O)Cn1nnc(-c2ccc(OC)c(OC)c2)n1)C(C(=O)NC1CCCC1)c1ccc(F)cc1 (stereo not shown),-35.1%
5,COC(=O)c1sc(N)c(C(=O)OC)c1COC(=O)c1c(C)noc1C,-3.57%
6,Cc1ccc(S(=O)(=O)N(C)C)cc1NC(=O)CSc1nc2ccccc2[nH]1,-29.4%
7,CC1Cc2ccccc2N1S(=O)(=O)c1cccc(C(=O)NC2CC2)c1 (stereo not shown),-40%
8,Cc1cc(C(=O)CN2CCCC2)c(C)n1-c1ccc(Cl)cc1,7.43%
9,O=C(Nc1ccccc1)c1ccncc1,1.31%
10,Cc1cc(N2CCCCC2)nc2c(C)cccc12,15%
11,Cc1nc2nc[nH]n2c(=O)c1NS(C)(=O)=O,4.48%
12,Cc1cccn2c(=O)c3cc(C(=O)NC4CCCC4)c(=N)n(CCc4ccccc4)c3nc12,-74.5%
13,Cc1ccccc1/C=N\NC(=O)c1ccc(Cn2cccn2)o1,4.98%
14,COc1ccc(CCNC(C)C(=O)Nc2ccc(S(N)(=O)=O)cc2)cc1 (stereo not shown),-9.23%
15,O=C(c1cccc(Cl)c1)N1CCC(C(=O)N2CCN(Cc3ccccc3)CC2)CC1,-56.2%
16,CCNc1nc2[nH]c(=O)c3c(c2s1)OC(N)=C(C#N)C3c1ccc(C)cc1 (stereo not shown),1.97%
17,CCN(CC)CCN(C(=O)c1ccc(N2C(=O)CCC2=O)cc1)c1nc2cc3c(cc2s1)OCCO3.Cl,-27.6%
18,Cc1cc(C)c2nc(C)cc(N/N=C/c3ccc(O)cc3)c2c1,-33.7%
19,CC1CCN(c2ccc(C(=O)Nc3ccc4c(c3)OCO4)cc2[N+](=O)[O-])CC1,7.17%
20,Cc1ccc(N(C)C(=O)n2cnc3ccccc32)cc1,-1.52%
21,COc1ccc2c(c1)c(C(O)CN1CCN(Cc3ccc4c(c3)OCO4)CC1)c(C)n2C (stereo not shown),-11%
22,CC1(O)CC(=O)N(c2ccccc2)O1 (stereo not shown),-1.7%

row,SMILES,"hERG current change (%, negative = inhibition) at 10uM"
1,CC(CCc1ccccc1)NC(=S)NC1CCCCC1 (stereo not shown),12%
2,Cc1cccc(NC(=O)CCC(=O)c2cccs2)n1,12%
3,CCn1ncc(S(=O)(=O)Nc2cccnc2)c1C,5.02%
4,CN(C)c1ccc2c(O)cc(=O)n(C)c2c1,6.76%
5,Clc1ccc(-n2ncc3c(NCCCn4ccnc4)ncnc32)cc1,-26.1%
6,CN(C)CCCN(C(=O)COc1ccccc1)c1nc2c(F)cccc2s1.Cl,-81.2%
7,Cc1ccc(NCc2cccnc2)cc1,2.82%
8,c1ccc2c(c1)OCCOCCOCCO2,10%
9,COc1ccc(OCC(=O)Nc2ccncc2)cc1,-17.3%
10,CN1CCC(OC(=O)c2cc3cc(Cl)cc(Cl)c3oc2=O)CC1,-17.8%
11,CSc1ccc(/C=N/NC(=O)CN2CCN(Cc3ccc(Cl)cc3)CC2)cc1,-35.1%
12,COc1ccc(C)cc1NC(=O)CN1CCN(S(=O)(=O)c2ccc(Br)cc2)CC1,-30.5%
13,CCS(=O)(=O)NCC(c1cccnc1)N1CCN(c2ccccc2)CC1 (stereo not shown),-28.1%
14,CCOc1cc(-c2nc3cc(C)ccn3c2NCC2CCCO2)ccc1O (stereo not shown),-72.2%
15,C[C@H](NC(=O)c1cc2cc(Cl)ccc2n1C)C(=O)N1CCC[C@H]1C(=O)O,13.7%
16,O=C(c1cccc(F)c1)N1CCN(c2cc(N3CCCCC3)c(F)cc2[N+](=O)[O-])CC1,0.466%
17,Cc1cc(C)n2nc(C(=O)N3CCN(c4ccc([N+](=O)[O-])cc4)CC3)nc2n1,-71.4%
18,Cc1nc(NNC(=O)c2ccc(Cl)cc2Cl)cc(-c2ccccc2)n1,6.97%
19,O=C(CN1CCN(c2ccc([N+](=O)[O-])cc2)CC1)Nc1ccccn1,-77.9%
